# VDR inhibitor: inhibitors of human vitamin D receptor; VDR-SRC2-3 peptide fluorescence polarization, 2 h; AID 504847; Potency, µM, without a hit: max response, negative = inhibition, actives largely listed as inhibitors; hit rate 0.93% among 400,000; further: potency means the concentration at half of the fitted maximal effect
#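 Two reagent solutions held at 4 deg C in the dark were dispensed, compounds pinned at 23 nl, and the mixture incubated 2 h at room temperature. Read-out: fluorescence polarization of VDR–SRC2-3 peptide binding.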
# Sfp PPTase inh: blocks B. subtilis Sfp PPTase activity; Biochemical Sfp PPTase activity, qHTS; Potency, µM, for inactives: largest response in the series, negative = inhibition, actives largely listed as inhibitors; hit rate 3.5% among 310,000; AID 1490;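 further: the enzyme is Sfp with the accession as filed and its product quenches rhodamine fluorescence; potency means the concentration at half of the fitted maximal effect; 0% = enzyme reaction without inhibitor and -100% = no enzyme wells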
#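 Sfp 15 nM + cpd, 15 min RT; start w/ rhodamine-CoA 5 uM, BHQ-2-YbbR 12.5 uM (final); 50 mM Hepes pH 7.6, 10 mM MgCl2, 0.01% NP-40, 0.01% BSA; read 525/598 nm at 0 and 30 min.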
# G9a block: G9a (human) methyltransferase inhibition; AID 504332; hit rate 8.8% among 350,000; Potency, µM (top dose mostly 102 µM), without a hit: top-dose activity, negative = inhibition, actives largely listed as inhibitors; G9a H3K9 monomethylation, AlphaScreen, 2 h; further: potency means the concentration at half of the fitted maximal effect; nearly all actives have a fitted effect of over 75% in size
# Target sequence (Q96KQ7 913-1193 limits assumed): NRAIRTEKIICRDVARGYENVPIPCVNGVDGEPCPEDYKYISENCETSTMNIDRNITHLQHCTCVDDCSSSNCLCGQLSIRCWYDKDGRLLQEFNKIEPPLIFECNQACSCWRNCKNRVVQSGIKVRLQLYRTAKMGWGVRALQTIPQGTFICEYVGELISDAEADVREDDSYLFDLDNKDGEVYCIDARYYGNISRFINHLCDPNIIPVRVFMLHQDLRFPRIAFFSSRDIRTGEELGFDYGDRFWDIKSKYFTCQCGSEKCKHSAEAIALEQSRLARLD
#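 Chemiluminescent proximity detection of H3K9 monomethylation, read after 10 min bead incubation in the dark. Reaction: 20 nM G9a, 500 nM biotin-H3K9 peptide, 20 uM SAM cofactor, 2 h, room temperature, following 15 min enzyme-compound preincubation.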
# PLK1 PBD block: blocks phosphopeptide binding to human PLK1 polo-box domain. P53350. Plk1 PBD binding of FITC phosphopeptide, fluorescence polarization. Potency, µM, inactives show max response, negative = inhibition, actives largely listed as inhibitors. hit rate 2.8% among 360,000; further: potency means the concentration at half of the fitted maximal effect; series mostly up to about 57 µM; nearly all actives have a fitted effect of over 65% in size
# CCT chaperon mod: cytosolic chaperonin activity modulation; purified chaperonin ATPase assay, HTRF ADP detection, 30 min; activity change, % (no concentration beside the values), hits read low; hit rate 0.3% among 360,000; AID 651819; in the data active means activity change below about -30%
#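 We incubate TRiC, 40 or 20 nM final, with library compounds at 76 uM and 10 uM ATP for 30 min at 37 °C. ADP formed is detected with Transcreener HTRF reagents after 30 min at room temperature.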
# MmCpn inh: inhibitors of Methanococcus maripaludis chaperonin TRiC (MmCpn). Potency, µM (series often up to 76.9 µM), without a hit: top-dose activity, negative = inhibition, actives largely listed as inhibitors. purified Mm-Cpn ATPase, ADP Transcreener TR-FRET. hit rate 0.031% among 330,000; further: potency means the concentration at half of the fitted maximal effect; nearly all actives have a fitted effect of over 80% in size
#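 TR-FRET (320 nm excitation; 590 and 665 nm emission) reports ADP made from 10 uM ATP by 25 nM enzyme; compounds were preincubated 10 min, reaction run 30 min, both at 37°C.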
# An asterisk follows results filed as active; ? = inconclusive; / = no result given; ! = not active in a repeat; [ ] = another dose, or the depositor's remark. Sampled rows, rich in hits. Any-hit rate of the full collection: about 10%. Unless noted, the call rests on the fitted dose curve; in most records, active means well fitted curve in the direction sought with a large enough effect; inconclusive means small, poorly fitted or top-dose-only effect, or another doubt; inactive means no such curve, though single readings can be large; an effect the other way counts as inactive or inconclusive. Unless noted, on the % scale 0 is the no-effect control and ±100 the full control effect.
SMILES,VDR inhibitor,Sfp PPTase inh,G9a block,PLK1 PBD block,CCT chaperon mod,MmCpn inh
O=C(C1CCN(S(=O)(=O)c2ccc(Br)s2)CC1)N1CCN(c2cccc(Cl)c2)CC1,-9.0%,/,2.8%[59 µM],/,/,/
Cc1cc(-c2onc3ccc(Cl)cc23)ccc1O,?,-39.0%,39.8µM*,0.2%,0.1,-1.2%
COc1ccc(Cc2c(O)nc(SCC(=O)NC34CC5CC(CC(C5)C3)C4)[nH]c2=O)cc1,14.2%,10.4%,44.7µM*,-0.7%,-7.1,0.2%
CCOc1ccc2nc3sc(C(=O)N4CCN(C)CC4)c(N)c3cc2c1,-4.7%,-9.5%,?,?,-0.1,-4.1%
CCOc1ccc(S(=O)(=O)Nc2cc(Sc3ncn[nH]3)c3oc(=O)sc3c2)cc1,/,7.94µM*,31.6µM*,/,/,-1.9%
Cc1cccc(N2C(=O)CSC23C(=O)N(Cc2cccc(C(F)(F)F)c2)c2ccccc23)c1 (stereo unspecified),6.9%,/,-13.8%[59 µM],/,/,/
Clc1cccc(-c2csc(Nc3cccnc3)n2)c1,6.8%,56.2µM*,44.7µM*,-1.4%,0.9,0.9%
O=C(COC(=O)C1CC(=O)N(c2ccc3c(c2)OCCO3)C1)NC1CCCc2ccccc21 (stereo unspecified),10.2%,17.5%,79.4µM*,-6.9%,-0.7,0.2%
CCCn1c(=O)c2sccc2n2c(CCCC(=O)N3CCN(c4ccccc4OC)CC3)nnc12,-18.5%,/,16.2%[59 µM],/,/,/
CC(=O)N1c2ccc(S(=O)(=O)N3CCCC(C(=O)N4CCCC(C)C4)C3)cc2CC1C (stereo unspecified),0.5%,6.9%,15.0%[0.0925 µM],-17.5%,-0.4,-1.9%
O=C1c2cccc3cccc(c23)C(=O)N1CCN1CCN(CC(O)COc2ccc3ccccc3c2)CC1 (stereo unspecified),-6.5%,25.1µM*,?,-5.4%,-0.3,-11.2%
O=C(Nc1ccccc1F)c1oc2ccccc2c1NC(=O)c1c(F)cccc1F,51.6%,/,14.7%[59 µM],/,/,/
S=C(c1ccc(-c2cccc(Cl)c2)o1)N1CCOCC1,?,20µM*,?,18.9µM*,-1.6,-0.7%
COC(=O)C1=C[C@@H](C(=O)OC)C2C3=C(C(=O)[C@]2(CC(C)C)NC(=O)c2ccccc2)[C@H](C)n2c(=O)n(-c4ccccc4)c(=O)n2[C@@H]3C1 (stereo partly specified),-8.9%,3.1%,/,/,/,/
CCn1c(SC)nnc1-c1nn(-c2ccccc2)ccc1=O,-0.5%,6.2%,5.01µM*,-8.5%,-4.3,-0.6%
COc1ccc(-c2[nH][nH]c(=O)c2NC(=O)c2ccccn2)cc1,/,/,/,-4.7%,-0.5,/
CCN(CC)S(=O)(=O)c1nnc(NC(=O)COc2ccc(Cl)cc2)s1,-4.0%,/,-44.0%[59 µM],/,/,/
Nc1nc(SCC(=O)Nc2cccnc2Cl)n[nH]1,-18.9%,19.7%,11.1%[0.0925 µM],11.9µM*,3.2,-1.1%
CC(=O)N1CC=CC1(C)C(=O)NCc1cc(F)cc(C(F)(F)F)c1 (stereo unspecified),-13.6%,-5.3%,39.8µM*,-5.5%,-3.7,3.2%
Cn1cnc(S(=O)(=O)N2CCC(C(=O)NCc3ccccc3)CC2)c1,5.6%,/,-5.1%[59 µM],/,/,/
c1ccc(CCc2nn3c(C4COc5ccccc5O4)nnc3s2)cc1 (stereo unspecified),-76.8%,-71.9%,3.55µM*,23.8µM*,-0.3,-3.9%
N#CC(=Cc1ccc(-c2ccccc2)cc1)C(=O)c1ccccc1,/,/,/,1.5µM*,0.0,/
Cc1csc(N(C)C(=O)CSc2nnc(COc3cccc4ccccc34)o2)n1,-3.9%,0.9%,10µM*,-9.1%,0.4,-4.8%
CSCC(=O)N1CCC(CCC(=O)NC2CC2)CC1,7.5%,12.3%,23.9%,3.1%,-53.0*,-0.3%
CCNc1ncc2nc(-c3ccc(OC)cc3)c(=O)n(-c3ccc(OC)cc3)c2n1,-0.8%,11.8%,2.7%[12.7 µM],/,/,/
SMILES,VDR inhibitor,Sfp PPTase inh,G9a block,PLK1 PBD block,CCT chaperon mod,MmCpn inh
COc1cccc([C@@H]2Oc3ccc(OC)cc3/C(=N/O[C@@H](C)c3cc(-c4c(C)cc(C)cc4C)no3)[C@@H]2O)c1,/,3.7%,/,/,/,/
CCOc1ccc(OCC)c(NC(=O)c2nnn(CC(=O)Nc3cc(Cl)ccc3OC)c2N)c1,0.8%,/,-1.9%[59 µM],/,/,/
COc1ccc(C2/C=C\CN(C(=O)C3CC3)C(Cc3ccccc3)C(=O)N2Cc2ccc(F)cc2)cc1 (stereo unspecified),-17.5%,11.8%,/,/,/,/
O=C1C(=O)N(CCN2CCOCC2)C(c2ccccn2)/C1=C(/O)c1ccc(F)cc1 (stereo unspecified),-8.8%,56.2µM*,8.91µM*,10.6µM*,-1.8,-9.3%
Cc1ccc(CNC(=O)CCS(=O)(=O)c2cc(Br)cc3c2N(C(=O)C2CC2)CC3)o1,-6.5%,10µM*,?,-20.0%,-2.9,0.2%
Cc1ccc(CNC(=O)CCCc2nnc3n(C)c(=O)c4sccc4n23)cc1,8.9%,/,-5.6%[59 µM],/,/,/

# Source: PubChem BioAssay
